IL1B secr inh: qHTS for Inhibitors of Inflammasome Signaling: IL-1-beta AlphaLISA Primary Screen | THP-1 LPS/ATP IL-1B secretion, AlphaLISA, 16 h; hits give low values | hit rate 4.7% among 360,000 | activity change, % at 57.5 µM; in the data active = activity change below about -50%; inconclusive = mostly about -30% to -49%
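Secreted IL-1B measured by AlphaLISA bead assay after 16 h compound exposure of THP-1 cells; compounds (final up to 57.5 uM) added 1 h before LPS (250 ng/mL) and ATP (1.25 mM) stimulation; lower signal means less secretion.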
ELG1 DNA repair: qHTS screen for small molecules that inhibit ELG1-dependent DNA repair in human embryonic kidney (HEK293T) cells expressing luciferase-tagged ELG1. hit rate 2.3% among 330,000. HEK293T ELG1-luciferase reporter, luminescence, 16 h; DNA damage induced by 5-fluorouridine. AID 504467, 2011. Potency, µM (series often up to 46.1 µM), inactives show at the top dose activity change, negative = inhibition, actives largely listed as inhibitors; note: potency is the fitted concentration of half-maximal effect; nearly all actives have a fitted effect of over 55% in size
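Overnight (16 hr) co-exposure of 2,000 cells/well to 5-fluorouridine and compound at 37 °C preceded detection. Luciferase was quantified via ONE-Glo luminescence; loss of signal denotes inhibition.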
TDP1 cell noCPT: qHTS for Inhibitors of human tyrosyl-DNA phosphodiesterase 1 (TDP1): qHTS in cells in absence of CPT | DT40 Tdp1-/- hTDP1 cells, no CPT, ATP luminescence, 48 h | Potency, µM (titrated, usually from 46.2 µM), for the others: at the highest dose activity change, negative = growth inhibition, usual class: inhibitors | hit rate 15% among 420,000 | AID 686978, 2013; note: potency is the fitted concentration of half-maximal effect; nearly all actives have a fitted effect of over 55% in size
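Readout: luminescence from CellTiter-Glo after 30 min in the dark at RT. Cells: DT40 Tdp1-/- with stable hTDP1, 400/well. Exposure: compounds alone, ≥48 hr, 37 °C.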
TDP1 cell CPT: qHTS for Inhibitors of human tyrosyl-DNA phosphodiesterase 1 (TDP1): qHTS in cells in presence of CPT. chicken DT40 Tdp1-/-;hTDP1 cells + 20 nM CPT, ATP luminescence, 48 h. Potency, µM (highest dose often 46.2 µM), inactives show top-dose activity change, negative = growth inhibition, actives largely listed as inhibitors. hit rate 12% among 420,000; note: potency is the fitted concentration of half-maximal effect; nearly all actives have a fitted effect of over 55% in size
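Cell growth measured by CellTiter-Glo luminescence after a minimum 48 h, 37 C compound exposure with 20 nM CPT in Tdp1-knockout DT40 cells stably expressing hTDP1, seeded 400/well; qHTS titration format.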
HT1080 IDH1KD tx: qHTS for induction of synthetic lethality in tumor cells producing 2HG: qHTS for the HT-1080-IDH1KD cell line. HT-1080 IDH1 knockdown viability, ATP luminescence, 48 h. Potency, µM (doses to about 46.1 µM), for the others: at the top dose activity, negative = toxicity, most hits filed as cytotoxic. hit rate 2% among 360,000. AID 686971, 2013;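 note: potency is the fitted concentration of half-maximal effect; 0% = DMSO wells and -100% = cell-free medium wells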
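CellTiter-Glo luminescence after 48 h compound exposure at 37 degrees C of IDH1-knockdown HT-1080 cells in 5% FBS RPMI. %Activity scaled between DMSO wells and cell-free media wells, with curves fitted and assigned curve classes.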
HT1080NT lethal: qHTS for induction of synthetic lethality in tumor cells producing 2HG: qHTS for the HT-1080-NT fibrosarcoma cell line | HT-1080-NT fibrosarcoma viability, CellTiter-Glo ATP luminescence, 48 h | Potency, µM (highest dose often 46.1 µM), for inactives: top-dose activity, negative = less viability, actives largely listed as cytotoxic | hit rate 1.6% among 360,000;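 note: NT is the 2HG producing partner of a matched IDH1 knockdown line; potency is the fitted concentration of half-maximal effect; 0% = DMSO-treated cells and -100% = media-only wells without cells; nearly all actives have a fitted effect of over 55% in size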
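Compounds were tested in concentration-response format on HT-1080-NT cells for 48 hours at 37 degrees C. Cell viability came from CellTiter-Glo luminescence; curves were classified by r2, response magnitude and activity.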
Numbers without * were called inactive; ? = inconclusive; . = no result shown. The list is not random: actives were taken first. Their share in the collection is about 19%. Unless noted, calls come from the whole dose curve; as a rule, active = well fitted curve in the direction sought with a large enough effect; inconclusive = small, poorly fitted or top-dose-only effect, or another doubt; inactive = no such curve, though single readings can be large; an effect the other way counts as inactive or inconclusive. Unless noted, % is set by controls: 0 for no effect and ±100 for the full control effect.

SMILES	IL1B secr inh	ELG1 DNA repair	TDP1 cell noCPT	TDP1 cell CPT	HT1080 IDH1KD tx	HT1080NT lethal
CS(=O)(=O)N(CC(=O)N1CCOCC1)c1cc(Cl)ccc1Cl	6	?	4%	-5%	8%	13%
COc1ccccc1C(=O)Nc1nnc(-c2ccc3c(c2)CCCC3)o1	-63*	16%	23µM*	?	-16%	-17%
Cc1cccc(-n2c(=S)[nH]c3sc4c(c3c2=O)CCc2ccccc2-4)c1	0	?	6.5µM*	9.2µM*	8%	2%
CCCCn1c(SCc2nnc(-c3ccccc3)o2)nc2c1c(=O)n(C)c(=O)n2C	-13	6%	10µM*	15µM*	10%	11%
CCN(CC)S(=O)(=O)c1ccc(/C=C/C(=O)Nc2cccc(F)c2)cc1	-22	13µM*	21µM*	21µM*	-18%	-10%
CC(=O)n1cc([C@@H]2C=C(C(=O)Nc3ccccc3)O[C@H](OCc3ccc(CO)cc3)C2)c2ccccc21	22	?	13µM*	23µM*	-16%	-15%
O=C1c2ccccc2NC(c2cccc(O)c2)N1Cc1ccco1 (centres undefined)	27	?	?	?	7%	-1%
COc1cc(C(=O)Nc2ccc(C#N)cc2)c([N+](=O)[O-])cc1OC	3	2%	?	-25%	0%	-6%
S=C(Nc1ccc(Br)cc1)N1CCn2cccc2C1c1cccnc1 (centres undefined)	-65*	-30%	?	?	-26%	-5%
O=C(O)c1ccc(-n2ncc(Cl)c(Cl)c2=O)cc1	-102*	.	5.8µM*	6.5µM*	18µM*	5.8µM*
CC(=O)C1=C(O)C(=O)N(Cc2ccccc2)C1c1ccc(Cl)cc1 (centres undefined)	46	2%	-9%	25%	-7%	-1%
CC1(C(=O)Nc2cccc(OC(F)(F)F)c2)Cc2c(-c3ccc(C(N)=O)cc3)ccnc2O1 (centres undefined)	83	.	16µM*	?	?	-5%
CCOC(=O)[C@H](C)N1[C@H](C)[C@H](c2ccccc2)Oc2ccc(Cl)cc2S1(=O)=O	-6	.	?	?	7%	12%
COc1ccc(/C=C2\N=C3CCCCCN3C2=O)cc1OC	27	?	-1%	-10%	-12%	-1%
c1nc(NC2CCNCC2)c2cc(-c3ccoc3)ccc2n1	.	.	-10%	?	.	.
CCn1c(CN2CCOCC2)nc2cc(NC(=O)c3ccccc3[N+](=O)[O-])ccc21	.	.	-17%	-21%	.	.
CCN(CC)S(=O)(=O)c1ccc(NC(=O)C2CC(=O)N(c3ccc4c(c3)OCCO4)C2)cc1 (centres undefined)	-2	.	-28%	-29%	7%	6%
c1ccc(Cc2nnc(Sc3ccccc3)c3ccccc23)cc1	-68*	?	?	?	11µM*	?
Cc1cccc(N=N/C(=C\O)C(=O)c2ccc(Br)cc2)c1	-85*	?	?	8.2µM*	?	?
COc1cc(O)c(CCC(=O)c2ccc(OC)c(OC)c2)c(OC)c1	-24	?	?	21µM*	-14%	5%
CCn1c2c(c3cc(OCC(C)C)ccc31)CCCC2=O	?	-5%	21µM*	16µM*	-26%	-25%
Cc1cc(OCC(=O)NCC(C)C)cc(C)c1Br	-10	3%	-22%	?	1%	6%
CC(=O)N1CCCc2cc(S(=O)(=O)N(C)Cc3ccccc3)ccc21	-19	?	21µM*	?	-1%	-11%
COc1ccc(OC)c(CCNC(=O)c2cc3c(s2)-c2c(C)cccc2OC3)c1	.	.	7.3µM*	12µM*	.	.
Cc1ccc2nc(NC(=O)C3CCN(C(=O)c4ccc(F)cc4)CC3)sc2c1	-8	1%	?	?	-2%	-2%
SMILES	IL1B secr inh	ELG1 DNA repair	TDP1 cell noCPT	TDP1 cell CPT	HT1080 IDH1KD tx	HT1080NT lethal
O=C(Nc1ccc2oc(-c3ccccc3)nc2c1)c1cccnc1	-22	?	-25%	-23%	-1%	1%
COc1ccc(Nc2ncc3c(n2)CCN(Cc2cc(Br)cs2)C3)c(OC)c1	.	.	15µM*	18µM*	.	.
CCCn1c(C2CCCN2c2nc(-c3cccc(Br)c3)cs2)nc2ccccc21 (centres undefined)	-17	-18%	?	?	-19%	-26%
Cc1ccc(C(=O)NNC(=O)C2CCN(c3nccc(C)n3)CC2)cc1	20	-2%	-11%	-8%	-1%	8%
COc1cc(N)c(Cl)cc1C(=O)OCC(=O)NCC1CCCCC1	-6	?	?	?	-15%	-1%
CCOC(=O)N1CCN(Cc2nc3cc(NC(=O)c4ccccc4[N+](=O)[O-])ccc3n2C(C)C)CC1	.	.	16µM*	16µM*	.	.
COc1ccc2oc3cc(NCCN(C)C)ccc3c(=O)c2c1	.	.	26µM*	?	?	?
Cn1nnnc1SCC(=O)Nc1cc(S(=O)(=O)N2CCCCC2)ccc1Cl	-5	-26%	23µM*	18µM*	-2%	-5%
CCOc1cc(N2CCOCC2)c(OCC)cc1NC(=O)CCS(=O)(=O)c1ccc(Cl)cc1	5	?	1.8µM*	4.1µM*	1%	1%
CCOc1ccccc1NC(=O)CC(O)(C(F)(F)F)C(F)(F)F	7	-4%	-6%	-20%	2%	18%
CCOC(=O)C1CCN(CCC(=O)Nc2ccc(F)cc2)CC1	-1	-7%	-2%	-14%	8%	5%
CC1(C(=O)NCc2ccc3c(c2)OCO3)CCN1C(=O)CC1CCCC1 (centres undefined)	-8	.	?	?	16%	-5%
COc1ccc(-c2cn3c(n2)sc2cc(C(=O)NC4CCCCCC4)ccc23)cc1	.	.	7.3µM*	?	.	.
Cc1cc(O)c(N=Cc2cc3c(cc2[N+](=O)[O-])OCO3)cc1C	24	.	21µM*	?	-12%	0%

High-throughput results as filed in PubChem.
